Assay results as given in PubChem BioAssay (EPA / NIEHS).
“And” between values parts separate entries of the source, which are not always exact repeats. Equal values may be shown once. The source made the active and inactive calls. How the source made its calls: active means hit-call score of the fitted dose curve at least 0.9, where 1 is the maximum; inactive means score below 0.9.

Tests used:
[1] = APR_HepG2_CellLoss_72hr: Apredica 72-hour HepG2 Assay for Cell Loss (AID 2282915); details: high-content imaging
Procedure, shortened: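 HepG2 cells exposed 72 h to compound at 0.39–200 uM (10 concentrations, duplicate) in 0.5% DMSO. Fixed with 3.7% formaldehyde and Hoechst 33342-stained. Imaged at 20x; nuclear count gives cell number, fitted bidirectionally versus DMSO.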

[2] = APR_HepG2_MitoMembPot_72hr: Apredica 72-hour HepG2 Assay for Mitochondrial Membrane Potential (AID 2282917); details: imaging, actives raise or lower the signal
Procedure, shortened: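 HepG2 cells dosed 72 hr with compound at 0.39–200 uM in duplicate, 0.5% v/v DMSO final. Mitochondria stained with 250 nM MitoTracker Red CMXRos for 30 min before formaldehyde fixation, imaged by high-content fluorescence; bidirectional fit versus DMSO.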

[3] = APR_HepG2_MitoticArrest_72hr: Apredica 72-hour HepG2 Assay for Mitotic Arrest (AID 2282918); details: high-content imaging, actives raise or lower the signal
Procedure, shortened: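 HepG2, 72 hr exposure, 0.39–200 uM in duplicate, 0.5% v/v DMSO final. Formaldehyde-fixed, Triton-permeabilized, anti-phospho-histone H3/FITC plus Hoechst. ArrayScan imaging at 20x; curves fit bidirectionally against DMSO baseline.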

[4] = APR_HepG2_MicrotubuleCSK_72hr: Apredica 72-hour HepG2 Assay for Microtubule CSK Stabilty (AID 2282919); details: HepG2 microtubule cytoskeleton, high-content imaging, actives raise or lower the signal
Procedure, shortened: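 HepG2, 72 hr cmpd exposure, 0.39–200 uM (10 pts, duplicate), 0.5% DMSO. 3.7% formaldehyde fix, 0.5% Triton perm, anti-alpha-tubulin/Cy5 plus Hoechst. HCS fluorescence intensity; bidirectional fit vs DMSO baseline; taxol as positive control.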

[5] = APR_HepG2_StressKinase_72hr: Apredica 72-hour HepG2 Assay for Stress Kinase (AID 2282921); details: HepG2 stress kinase (phospho-c-Jun) imaging, actives raise or lower the signal
Procedure, shortened: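 After a 72 h compound treatment spanning 0.39 to 200 uM, formaldehyde-fixed cells are labelled for phosphorylated c-Jun and nuclei, imaged by automated fluorescence microscopy, and activity is fitted in both directions relative to DMSO controls.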

[6] = APR_HepG2_StressKinase_24hr: Apredica 24-hour HepG2 Assay for Stress Kinase (AID 2282922); details: HepG2 stress kinase (phospho-c-Jun) imaging, actives raise or lower the signal
Procedure, shortened: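 Read-out: phospho-c-Jun immunofluorescence (Cy3 secondary) quantified by high-content imaging at 20x, nuclei defined by Hoechst 33342. Human HepG2 liver cells dosed 24 hr, 0.39–200 uM, DMSO 0.5% v/v; gain or loss of signal fitted relative to DMSO.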

[7] = APR_HepG2_MitoMass_72hr: Apredica 72-hour HepG2 Assay for Mitochondrial Mass (AID 2282924); details: high-content imaging, actives raise or lower the signal;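 further: MitoTracker Red CMXRos stain intensity per cell imaged as mitochondrial mass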
Procedure, shortened: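 Read-out: MitoTracker Red fluorescence intensity from automated imaging (20x, six fields per well) in human HepG2 liver cells. Dosing ran 72 hr, 0.39–200 uM, 0.5% DMSO; bidirectional curve fitting versus DMSO baseline.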

[8] = APR_HepG2_NuclearSize_72hr: Apredica 72-hour HepG2 Assay for Nuclear Size (AID 2282925); details: high-content imaging, actives raise or lower the signal
Procedure, shortened: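 Read-out: nuclear diameter from Hoechst 33342 images (ArrayScan, 20x, six fields/well), via cell-cycle image analysis. HepG2 were dosed 0.39–200 uM for 72 hr in 0.5% DMSO. Bidirectional fit relative to DMSO.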

[9] = ATG_CRE_CIS: Attagene CIS-FACTORIAL HepG2 Assay for human cAMP Responsive Element (CRE) binding protein 3 (AID 2282926); details: HepG2 CRE cis-reporter, Attagene multiplexed mRNA; actives raise or lower the signal
Procedure, shortened: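 Readout: fluorescently labelled reporter transcripts resolved by capillary electrophoresis after RT-PCR, taken 24 h post-dosing in transfected HepG2. Endogenous transcription factor activity drives each cis-element reporter; gain or loss of signal fitted relative to DMSO control.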

[10] = biological target: CCAAT/enhancer-binding protein beta (Homo sapiens) (UniProt P17676); experiment: ATG_C_EBP_CIS: Attagene CIS-FACTORIAL HepG2 Assay for human CCAAT/Enhancer Binding Protein (C/EBP) beta (AID 2282927); details: HepG2 Attagene cis-factorial transcription factor reporter; actives raise or lower the signal
Procedure, shortened: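 HepG2 transiently transfected with multiplexed reporter units under cis-regulatory promoters reporting endogenous C/EBPb activity. After 24 h exposure, reporter mRNA assayed by RT-PCR, fluorescent labelling, HpaI digestion and capillary electrophoresis; bidirectional fitting versus DMSO.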

[11] = ATG_CMV_CIS: Attagene CIS-FACTORIAL HepG2 Assay for human CMV (Internal Marker) (AID 2282928); details: HepG2 CMV promoter reporter, transcription factor profiling; actives raise or lower the signal;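 further: endpoint acts as a background internal control marker rather than a target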
Procedure, shortened: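 Readout: fluorescent reporter cDNA fragments separated by capillary electrophoresis after RT-PCR and HpaI cut. Cells: HepG2 carrying transfected cis-promoter reporter constructs, dosed 24 h. Endpoint serves as background internal-marker control, fit bidirectionally versus DMSO.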

[12] = ATG_DR4_LXR_CIS: Attagene CIS-FACTORIAL HepG2 Assay for human Liver X Receptor (LXR), DR4 submotif (AID 2282929); details: HepG2 Attagene DR4 cis-reporter, mRNA transcription; actives raise or lower the signal
Procedure, shortened: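 Endogenous factor activity at a DR4 cis-element is read as reporter mRNA in transiently transfected HepG2 cells. Exposure lasts 24 h; transcripts are amplified, fluorescently labelled and sized by capillary electrophoresis, with DMSO as baseline.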

[13] = biological target: Aryl hydrocarbon receptor (Homo sapiens) (UniProt P35869); experiment: ATG_Ahr_CIS: Attagene CIS-FACTORIAL HepG2 Assay for human Aryl Hydrocarbon Receptor (Ahr) (AID 2282930); details: HepG2 AhR cis-factorial reporter transcription; actives raise or lower the signal
Procedure, shortened: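 HepG2 cells transiently transfected with cis-element-driven multiplexed reporter units; endogenous AhR activity read as reporter mRNA 24 h after dosing, via RT-PCR, 6-FAM labelling, HpaI digestion and capillary electrophoresis. Bidirectional fit relative to DMSO.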

[14] = ATG_AP_1_CIS: Attagene CIS-FACTORIAL HepG2 Assay for human Activator Protein 1 (AP-1) (AID 2282931); details: HepG2 Attagene cis-factorial AP-1 reporter mRNA; actives raise or lower the signal
Procedure, shortened: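 Fluorescence of labelled PCR fragments separated by capillary electrophoresis gives reporter mRNA levels. HepG2 with transfected cis-regulated reporter units, 24 h exposure; DMSO serves as baseline for bidirectional curve fits.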

[15] = ATG_AP_2_CIS: Attagene CIS-FACTORIAL HepG2 Assay for human Activator Protein 2 (AP-2) (AID 2282932); details: HepG2 AP-2 cis-reporter, Attagene transcription factor profiling; actives raise or lower the signal
Procedure, shortened: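 Liver-derived HepG2 line, cis-reporter system measuring endogenous factors; 24 h dosing; reporter mRNA detected by fluorescent RT-PCR and capillary electrophoresis.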

[16] = ATG_BRE_CIS: Attagene CIS-FACTORIAL HepG2 Assay for human Bone Morphogenetic Protein (BMP) Response Element (BRE) (AID 2282933); details: HepG2 BMP response element reporter, Attagene transcription factor profiling; actives raise or lower the signal
Procedure, shortened: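 Read-out: reporter mRNA induction quantified by RT-PCR and capillary electrophoresis after 24 h chemical exposure of transfected HepG2 cells. Endogenous factor activity on the BMP response element; gain or loss fitted against DMSO baseline.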

[17] = biological target: Retinoic acid receptor alpha (Homo sapiens) (UniProt P10276); experiment: ATG_DR5_RAR_CIS: Attagene CIS-FACTORIAL HepG2 Assay for human Retinoic Acid Receptor Alpha (RARE), DR5 submotif (AID 2282934); details: HepG2 Attagene cis-factorial RARE DR5 reporter, mRNA; actives raise or lower the signal;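 on AC50: reporter responds to endogenous RAR alpha beta and gamma in HepG2 not RARA alone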
Procedure, shortened: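 HepG2 cells transiently transfected with multiplexed reporter units; DR5 cis-element drives reporter through endogenous transcription factors. After 24 h dosing, reporter mRNA quantified by RT-PCR, fluorescent labeling, HpaI digestion and capillary electrophoresis; bidirectional fitting versus DMSO.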

[18] = APR_HepG2_P-H2AX_24hr: Apredica 24-hour HepG2 Assay for H2AX Phosphorylation (AID 2282920); details: high-content imaging, actives raise or lower the signal
Procedure, shortened: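 HCS fluorescence imaging of phospho-H2A.x immunostain (with Hoechst 33342 nuclear counterstain) in HepG2 after 24 hr compound exposure; 10 concentrations, 0.39–200 uM, duplicate wells, 0.5% v/v DMSO. Gain or loss of signal fitted relative to DMSO baseline.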

[19] = APR_HepG2_p53Act_72hr: Apredica 72-hour HepG2 Assay for p53 Activation (AID 2282923); details: high-content imaging, actives raise or lower the signal;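 further: average cellular p53 protein immunofluorescence intensity in HepG2 cells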
Procedure, shortened: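 Imaging-based endpoint: after 72 hr compound exposure (up to 200 uM, 0.5% DMSO), fixed and permeabilized monolayers were labelled with anti-p53 antibody and imaged; signal change in either direction was fitted relative to DMSO controls.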

[20] = APR_HepG2_P-H2AX_72hr: Apredica 72-hour HepG2 Assay for H2AX Phosphorylation (AID 2282916); details: imaging, actives raise or lower the signal;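 further: phospho-histone H2A.x immunostain intensity per cell marking DNA damage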
Procedure, shortened: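 Human hepatoma HepG2 cells are dosed across ten concentrations (0.39 to 200 uM, 0.5% v/v DMSO) and incubated 72 hr. Phospho-histone H2A.x is then detected by antibody staining alongside c-Jun and Hoechst, and quantified by automated fluorescence imaging.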

Measured: AC50

Sequence of CCAAT/enhancer-binding protein beta (Homo sapiens) (P17676 whole entry, looked up): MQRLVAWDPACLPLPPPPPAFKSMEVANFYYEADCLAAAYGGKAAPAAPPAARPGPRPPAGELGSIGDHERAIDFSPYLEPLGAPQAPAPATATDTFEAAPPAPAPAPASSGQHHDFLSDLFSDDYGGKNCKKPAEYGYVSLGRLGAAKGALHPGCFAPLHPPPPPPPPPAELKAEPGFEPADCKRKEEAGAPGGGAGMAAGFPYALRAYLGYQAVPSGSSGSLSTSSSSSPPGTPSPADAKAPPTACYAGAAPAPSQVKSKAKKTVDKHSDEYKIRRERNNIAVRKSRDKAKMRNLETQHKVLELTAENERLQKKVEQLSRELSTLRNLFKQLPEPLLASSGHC
Sequence of Retinoic acid receptor alpha (Homo sapiens) (P10276 whole entry, looked up): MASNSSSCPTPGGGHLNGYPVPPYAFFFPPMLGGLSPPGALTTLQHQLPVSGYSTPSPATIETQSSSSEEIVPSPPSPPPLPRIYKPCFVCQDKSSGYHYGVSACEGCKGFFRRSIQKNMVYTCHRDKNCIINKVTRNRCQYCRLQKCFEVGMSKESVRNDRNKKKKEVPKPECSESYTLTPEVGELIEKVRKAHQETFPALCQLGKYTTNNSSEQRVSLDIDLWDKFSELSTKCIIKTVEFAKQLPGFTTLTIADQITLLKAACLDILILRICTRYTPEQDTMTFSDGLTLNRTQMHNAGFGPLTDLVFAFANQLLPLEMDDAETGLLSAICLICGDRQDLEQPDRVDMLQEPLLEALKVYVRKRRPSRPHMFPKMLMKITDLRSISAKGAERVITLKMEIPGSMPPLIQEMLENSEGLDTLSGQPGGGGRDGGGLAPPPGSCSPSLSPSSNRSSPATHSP
Sequence of Aryl hydrocarbon receptor (Homo sapiens) (P35869 whole entry, looked up): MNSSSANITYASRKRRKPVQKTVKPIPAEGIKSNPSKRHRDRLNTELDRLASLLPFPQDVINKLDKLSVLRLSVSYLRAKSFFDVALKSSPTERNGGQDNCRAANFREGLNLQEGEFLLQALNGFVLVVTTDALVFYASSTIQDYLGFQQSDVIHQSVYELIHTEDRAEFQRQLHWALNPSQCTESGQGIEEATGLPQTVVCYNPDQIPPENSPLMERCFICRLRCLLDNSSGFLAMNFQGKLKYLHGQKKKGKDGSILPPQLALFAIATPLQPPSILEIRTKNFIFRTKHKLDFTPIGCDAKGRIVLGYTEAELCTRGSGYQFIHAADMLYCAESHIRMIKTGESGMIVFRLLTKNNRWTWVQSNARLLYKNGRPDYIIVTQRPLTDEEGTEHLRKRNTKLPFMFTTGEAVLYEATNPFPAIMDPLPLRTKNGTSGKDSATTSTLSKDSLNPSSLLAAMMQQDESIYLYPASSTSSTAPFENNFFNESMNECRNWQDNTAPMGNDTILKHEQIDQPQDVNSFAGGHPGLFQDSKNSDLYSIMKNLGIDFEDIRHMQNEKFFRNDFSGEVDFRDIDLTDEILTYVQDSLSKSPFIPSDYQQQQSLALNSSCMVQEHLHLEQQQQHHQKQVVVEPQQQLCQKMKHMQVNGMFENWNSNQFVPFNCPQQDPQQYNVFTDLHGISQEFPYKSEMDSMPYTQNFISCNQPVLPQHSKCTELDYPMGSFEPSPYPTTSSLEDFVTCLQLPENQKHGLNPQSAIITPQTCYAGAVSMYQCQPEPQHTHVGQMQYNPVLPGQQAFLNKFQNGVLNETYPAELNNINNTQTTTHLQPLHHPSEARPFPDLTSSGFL

COc1cc2c(c(OC)c1OC)-c1ccc(OC)c(=O)cc1[C@@H](NC(C)=O)CC2
active: [1] 0.0536 µM | [3] 0.0391 µM | [4] 0.0628 µM | [5] 0.0456 µM | [6] 0.0391 µM | [11] 0.0703 µM | [14] 0.123 µM | [15] 61.1 µM | [16] 4.6 µM
inactive: [2] | [7] | [8] | [9] | [10] | [12] | [13] | [17]

CC(=O)c1ccccc1
not listed: [17] | [20]
inactive: all other assays above

c1ccc2c(c1)-c1cccc3c1c-2cc1ccccc13
active: [1] 7.58 µM | [7] 0.0391 µM | [13] 57 nM and 28.1 µM
not listed: [18] | [19] | [20]
inactive: all other assays above

CCc1cccc(CC)c1N
not listed: [13] | [17] | [18]
inactive: all other assays above

O=C1CN(N=Cc2ccc([N+](=O)[O-])o2)C(=O)N1
active: [1] 41.9 µM | [20] 65.2 µM | [3] 58.3 µM | [19] 46.8 µM | [7] 90.5 µM | [11] 45.7 µM | [14] 68.5 µM
not listed: [4] | [8] | [13] | [18]
inactive: all other assays above

NC(N)=O
not listed: [13] | [17] | [19] | [20]
inactive: all other assays above

O=S(=O)(O)c1ccc(N=Nc2c(O)ccc3cc(S(=O)(=O)O)ccc23)cc1
not listed: [19] | [20]
inactive: all other assays above

NC(=O)N(O)[C@@H]1COc2cc(OCc3ccccc3)ccc21
active: [17] 0.406 µM
not listed: [13] | [18] | [19] | [20]
inactive: all other assays above

CCCc1ccccc1
not listed: [13] | [20]
inactive: all other assays above

OCc1ccccc1
not listed: [13] | [18] | [19] | [20]
inactive: all other assays above

OC(CCl)CCl
not listed: [13] | [17] | [18] | [20]
inactive: all other assays above

Cc1nccn1-c1ccc(Sc2cccc(C3(C(N)=O)CCOCC3)c2)cc1
active: [1] 17.4 µM | [20] 40.9 µM | [5] 64 µM | [9] 1.67 µM | [10] 1.94 µM | [11] 0.93 µM | [15] 8.08 µM | [17] 1.83 µM
not listed: [13] | [18] | [19]
inactive: all other assays above

CCCCC(CC)C(=O)OCCOCCOCCOC(=O)C(CC)CCCC (configuration not stated)
active: [1] 89.8 µM | [3] 91.2 µM | [12] 160 µM
not listed: [13] | [18] | [20]
inactive: all other assays above

O=S1(=O)CCCO1
not listed: [13] | [17]
inactive: all other assays above
